In test [1] the target is Acetylcholinesterase (Homo sapiens) (UniProt P22303). As to the kind of experiment: Acetylcholinesterase (AChE) small molecule antagonists: colormetric cell-based qHTS assay (AID 1347395). Also: nearly all actives have a fitted effect of over 30% in size. Also: potency is read from the fitted curve at half-maximal effect. The essentials: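 Neuroblastoma line SH-SY5Y supplied the enzyme; cells were preincubated with compound for 30 min at 37 C and 5% CO2. Acetylthiocholine with DTNB was then added for 90 min at 37 C, and thiocholine was measured by colour.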
Acetylcholinesterase (Homo sapiens), sequence (P22303 whole entry, looked up): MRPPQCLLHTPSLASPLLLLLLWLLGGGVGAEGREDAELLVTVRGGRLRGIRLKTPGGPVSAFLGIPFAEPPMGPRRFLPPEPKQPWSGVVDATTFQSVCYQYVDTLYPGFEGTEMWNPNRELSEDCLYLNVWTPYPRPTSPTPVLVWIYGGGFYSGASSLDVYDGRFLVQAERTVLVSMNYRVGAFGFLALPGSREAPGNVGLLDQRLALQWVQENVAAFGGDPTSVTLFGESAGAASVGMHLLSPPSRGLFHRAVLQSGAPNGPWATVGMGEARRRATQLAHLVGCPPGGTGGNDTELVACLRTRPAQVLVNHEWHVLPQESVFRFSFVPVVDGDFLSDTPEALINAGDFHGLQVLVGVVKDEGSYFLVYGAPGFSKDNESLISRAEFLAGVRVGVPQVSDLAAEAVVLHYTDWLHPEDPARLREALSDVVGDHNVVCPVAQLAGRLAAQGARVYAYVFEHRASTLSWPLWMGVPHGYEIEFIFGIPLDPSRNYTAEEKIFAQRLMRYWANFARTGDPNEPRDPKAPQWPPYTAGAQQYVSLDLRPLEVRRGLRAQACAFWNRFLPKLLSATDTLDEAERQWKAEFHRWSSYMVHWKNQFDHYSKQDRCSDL

Test [2] shares this target. The test can be described thus: Acetylcholinesterase (AChE) small molecule antagonists: enzyme-based qHTS assay (AID 1347397). Also: nearly all actives have a fitted effect of over 55% in size. Also: potency is read from the fitted curve at half-maximal effect. The following applies: Potency: AChE enzyme activity inhibition; outcome: AChE enzyme activity inhibition. The essentials: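 Colorimetric DTNB read-out of thiocholine released from acetylthiocholine by recombinant human AChE (50 mU/mL as dispensed). Compounds were preincubated 30 min at RT before substrate/DTNB addition, with a 10 min RT reaction.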

The target is the same in test [3]. The test can be described thus: Acetylcholinesterase (AChE) small molecule antagonists: fluorescence cell-based qHTS assay (AID 1347398). Also: nearly all actives have a fitted effect of over 50% in size. Also: potency is read from the fitted curve at half-maximal effect. The following applies: Potency: AChE activity; outcome: AChE activity. The method in brief: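 SH-SY5Y, 2,000 cells/well, attached overnight; cmpd 30 min 37 C; acetylthiocholine/Thiolite Green cocktail 40 min RT; fluorescence Ex/Em 490/520 nm.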

Test [4] has the same target. The test can be described thus: Acetylcholinesterase (AChE) small molecule antagonists: enzyme-based qHTS assay with human liver microsomes (AID 1347399). Also: nearly all actives have a fitted effect of over 60% in size. The following applies: Potency: qHTS inhibition; outcome: qHTS inhibition. The method in brief: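 Recombinant human AChE (50 mU/mL in the enzyme mix) and human liver microsomes (0.25 mg/mL final) were preincubated with compound and NADPH (0.25 mg/mL final) for 30 min at 37 C. Acetylthiocholine/DTNB was then added; thiocholine was read colorimetrically after 10 min at room temperature.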

Several values for one entry are separate records, joined by “and”; a condition that tells them apart may be missing. Equal entries are not always repeated. Unmarked numbers belong to inactive results. Results filed as inconclusive are left out. Activity calls are given as the source filed them. Calls follow the shape of the full dose curve.
% is scaled to controls: 0 for no effect and ±100 for the full control effect.

In the case of `CO[C@H]1C=CO[C@@]2(C)Oc3c(C)c(O)c4c(O)c(c(/C=N/N5CCN(C)CC5)c(O)c4c3C2=O)NC(=O)/C(C)=C\C=C[C@H](C)[C@H](O)[C@@H](C)[C@@H](O)[C@@H](C)[C@H](OC(C)=O)[C@@H]1C`, the Potency result in test [1], in test [2], in test [3] and in test [4] was “inactive” throughout.
As to `CC1=NN(c2cc(Cl)c(S(=O)(=O)O)cc2Cl)C(=O)C1N=Nc1ccc(S(=O)(=O)O)cc1` (stereo not given), the Potency result in test [1], in test [2], in test [3] and in test [4] was “inactive” throughout.
As for `CN1CCN(c2c(F)cc3c(=O)c(C(=O)O)cn4c3c2OCN4C)CC1`, in test [1], the activity, negative = inhibition was 1.67% [at 23.6 µM]. The activity change, negative = inhibition in test [2] is 0.0377% [at 23.6 µM]; in test [3] it was 5.01% [at 23.8 µM]; in test [4], -0.167% [at 23.6 µM].
Turning to `CC1(C)O[C@@H]2[C@@H](CO[C@@]3(COS(N)(=O)=O)OC(C)(C)O[C@@H]23)O1`, the Potency result in test [1], in test [2], in test [3] and in test [4] was “inactive” in each case.
Regarding `CCCCCCCCNC(C)C(O)c1ccc(SC(C)C)cc1` (stereo not given), the Potency result in test [1], in test [2], in test [3] and in test [4] was “inactive” in each case.
Turning to `C=C1c2cccc(O)c2C(O)=C2C(=O)[C@]3(O)C(O)=C(C(N)=O)C(=O)[C@@H](N(C)C)[C@@H]3[C@@H](O)[C@H]12`, the Potency result in test [1], in test [2], in test [3] and in test [4] was “inactive” in each case.
Take `C/C=C/c1ccc(OC)cc1`: the Potency entry in test [1], in test [2], in test [3] and in test [4] was “inactive” each time.
For `O=S(=O)(O)c1cccc2ccccc12`, the Potency result in test [1], in test [2], in test [3] and in test [4] was “inactive” throughout.
As for `CN1C[C@@H]2C[C@H]1CN2c1cc2c(cc1F)c(=O)c(C(=O)O)cn2C1CC1`, the activity, negative = inhibition in test [1] was 1.26% [at 23.6 µM]. The activity change, negative = inhibition in test [2] is -0.543% [at 23.6 µM]; in test [3], 1.64% [at 23.8 µM]; in test [4], 0.0665% [at 23.6 µM].
As for `Nc1cc(-c2ccncc2)c[nH]c1=O`, the Potency entry in test [1], in test [2], in test [3] and in test [4] was “inactive” in each case.
Consider `Nc1cc(=O)[nH]c(N)n1`, for which the Potency result in test [1], in test [2], in test [3] and in test [4] was “inactive” in each case.
With `C=CCCCCCCCCO`, the Potency result in test [1], in test [2], in test [3] and in test [4] was “inactive” throughout.
In the case of `O=S(=O)(O)C(F)(F)F`, the Potency result in test [1], in test [2], in test [3] and in test [4] was “inactive” each time.
For the compound `C=Cc1c(C)c2cc3[nH]c(cc4nc(cc5nc(cc1[nH]2)C(C)=C5CCC(=O)O)C(CCC(=O)O)=C4C)c(C)c3C=C`, the Potency result in test [1], in test [2], in test [3] and in test [4] was “inactive” in each case.
`COc1ccc(N)c(C)c1`: the Potency result in test [1], in test [2], in test [3] and in test [4] was “inactive” each time.
For the compound `C=Cc1ccc(O)c(OC)c1`, the Potency result in test [1], in test [2], in test [3] and in test [4] was “inactive” throughout.
For the compound `COCC(C)N` (stereo not given), the Potency entry in test [1], in test [2], in test [3] and in test [4] was “inactive” throughout.
For `CCCCCCCCSCCO`, the Potency result in test [1], in test [2], in test [3] and in test [4] was “inactive” each time.
`O[C@@H]1CO[C@H]2[C@@H]1OC[C@@H]2O`: the Potency result in test [1], in test [2], in test [3] and in test [4] was “inactive” each time.
As for `CC(C)=CCC/C(C)=C/C=O`, the Potency result in test [1], in test [2], in test [3] and in test [4] was “inactive” each time.
As for `COC(=O)C(C)Oc1ccc(Oc2ncc(C(F)(F)F)cc2Cl)cc1` (stereo not given), the Potency result in test [1], in test [2], in test [3] and in test [4] was “inactive” each time.
Consider `Cc1cc(O)c(C)c(C)c1O`, for which the Potency entry in test [1], in test [2], in test [3] and in test [4] was “inactive” each time.
For the compound `CCCCC1CCC(O)CC1` (stereo not given), the Potency entry in test [1], in test [2], in test [3] and in test [4] was “inactive” in each case.
In the case of `C/C=C/CO`, the Potency result in test [1], in test [2], in test [3] and in test [4] was “inactive” each time.
Take `CCC(C(=O)NC(=O)NC(C)=O)c1ccccc1` (stereo not given): the Potency entry in test [1], in test [2], in test [3] and in test [4] was “inactive” each time.
With `O=S(=O)(Oc1ccc(Cl)cc1Cl)c1ccccc1`, the Potency result in test [1], in test [2], in test [3] and in test [4] was “inactive” throughout.
Regarding `CCCCC(CC)COS(=O)(=O)O` (stereo not given), the Potency entry in test [1], in test [2], in test [3] and in test [4] was “inactive” in each case.
Turning to `CN1CCC(=C2c3ccccc3CCc3cccnc32)CC1`, the Potency entry in test [1], in test [2], in test [3] and in test [4] was “inactive” throughout.
In the case of `O=C(O)c1ccccc1C(=O)OCc1ccccc1`, the Potency entry in test [1], in test [2], in test [3] and in test [4] was “inactive” throughout.
Regarding `CN/C(=C\[N+](=O)[O-])NCCSCc1csc(CN(C)C)n1`, the Potency was 11.2 µM (active) and 13.8 µM (active) in test [1]; 35.6 µM (active) and 27.5 µM (active) in test [2]; 35.6 µM (active) in test [3]. The Potency result in test [4] was “inactive”.

These data come from PubChem BioAssay (Tox21).
